Screens deposited in PubChem BioAssay by National Center for Advancing Translational Sciences (NCATS).
Pf growth 48h – Primary qHTS for delayed death inhibitors of the malarial parasite plastid, 48 hour incubation. Potency, µM (series often up to 28.7 µM), for inactives: at the top dose activity change, negative = inhibition, actives largely listed as inhibitors. AID 504832, 2011. P. falciparum luciferase growth in erythrocytes, 48 h. actives 5.9% (n = 310,000); further: on the % scale 0 is the no-effect control and ±100 the full control effect
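Luciferase-expressing P. falciparum in infected erythrocytes (2% hematocrit, 0.1% parasitemia final) in RPMI 1640/0.5% Albumax were exposed to compound for 48 hours at 37 C, 5% CO2; growth read as luminescence.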
Pf growth 96h – Primary qHTS for delayed death inhibitors of the malarial parasite plastid, 96 hour incubation; Potency, µM (top dose mostly 28.7 µM), without a hit: at the top dose activity change, negative = inhibition, hits mostly inhibitors; P. falciparum luciferase reporter growth, 96 h; actives 6.9% (n = 320,000); further: on the % scale 0 is the no-effect control and ±100 the full control effect
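Erythrocytes infected with luciferase-expressing P. falciparum were dispensed at 2% hematocrit and 0.05% parasitemia (final), then incubated with compounds 96 hours at 37 C in 5% CO2. Luminescence after detection reagent addition reported growth.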
Sm TGR inh – qHTS Assay for the Inhibitors of Schistosoma Mansoni Peroxiredoxins. purified TGR, DTNB reduction, TNB absorbance 405 nm. actives 3% (n = 360,000). Potency, µM (titrated, usually from 114 µM), for inactives: at the top dose activity change, negative = inhibition, most hits filed as inhibitors; further: on the % scale 0 is the no-effect control and ±100 the full control effect; nearly all actives have a fitted effect of over 60% in size
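Kinetic colorimetric format: TGR-catalysed, NADPH-driven DTNB reduction monitored via TNB absorbance. Enzyme dispensed at 20 nM; compound exposure 15 min at room temperature before reaction start.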
SARS PLpro yeast – qHTS of Yeast-based Assay for SARS-CoV PLP; S. cerevisiae expressing SARS-CoV PLpro, growth rescue; actives 0.19% (n = 330,000); Potency, µM (highest dose often 32.9 µM), for inactives: at the top dose activity, positive = growth rescue, hits mostly activators; calls by dose curve; further: 0% is about no effect; nearly all actives have a fitted effect of over 55% in size
Active calls of the source: *; [ ] = another dose, or the depositor's remark. In the library only some 12% were active in any assay of this set; here they are far more common. Unless noted, the call rests on the fitted dose curve; in most records, active means well fitted curve in the direction sought with a large enough effect; inconclusive means small, poorly fitted or top-dose-only effect, or another doubt; inactive means no such curve, though single readings can be large; an effect the other way counts as inactive or inconclusive. Potency means the concentration at half of the fitted maximal effect.

Oc1cccc(Nc2ncnc3sc4c(c23)CCCC4)c1 was read as Sm TGR inh 4%.
`CC(=O)c1ccc(N2CCN(c3ncnc4c3c(-c3ccccc3)cn4-c3ccc(Cl)cc3)CC2)cc1` gave Sm TGR inh 3%.
Screening CCOC(=O)C(=CNc1cc(C(F)(F)F)ccc1N1CCOCC1)C(=O)OCC returned Pf growth 48h 4.1µM*, Pf growth 96h inconclusive, Sm TGR inh 7% and SARS PLpro yeast 1%.
O=C(NCCC1=CCCCC1)c1c(O)nc2sccn2c1=O was read as Pf growth 48h 12µM*, Pf growth 96h inconclusive, Sm TGR inh -4% and SARS PLpro yeast 3%.
For CN1CC(=O)Nc2cc(C(=O)O)ccc21 the results were Sm TGR inh -16%.
Screening O=C(/C=C/Nc1ccc(F)c(F)c1)c1cccs1 returned Pf growth 48h 241%, Pf growth 96h 10µM*, Sm TGR inh -20% and SARS PLpro yeast 11%.
Screening COc1cnc(-c2ccccn2)nc1Sc1cccc(Cl)c1 returned Pf growth 48h inconclusive, Pf growth 96h 1.5µM*, Sm TGR inh 1% and SARS PLpro yeast 0%.
Cc1ccccc1OCCC(=O)Nc1cc(S(=O)(=O)N2CCOCC2)ccc1OC(C)C was read as Pf growth 48h 15µM*, Pf growth 96h 13µM*, Sm TGR inh -17% and SARS PLpro yeast 1%.
Screening COc1ccc2c(c1)OC[C@H]1[C@H]2N2C(=O)CN(C)C(=O)[C@@]2(C)[C@H]1c1ccccc1 returned Pf growth 48h 25%, Pf growth 96h inconclusive, Sm TGR inh -9% and SARS PLpro yeast 0%.
Screening CCCCOC(=O)Nc1nc(C)c(C(=O)OCC)s1 returned Pf growth 96h 1.5µM* and Sm TGR inh 0%.
For COc1ccc(C(=O)NC(=S)Nc2cccc3ncccc23)cc1[N+](=O)[O-] the results were Pf growth 48h inconclusive, Pf growth 96h inconclusive, Sm TGR inh 6.3µM* and SARS PLpro yeast -2%.
Screening CCOc1ccccc1Nc1ccnc2cc(Cl)ccc12 returned Pf growth 48h 2.6µM*, Pf growth 96h 21%, Sm TGR inh 10% and SARS PLpro yeast -1%.
`CC[C@H](C)Cc1cn([C@@H](CCCN=C(N)N)C(=O)NCCCCCCCCCCC(=O)N2CCNCC2)nn1` gave Pf growth 48h 4.7µM*, Pf growth 96h inconclusive, Sm TGR inh -19% and SARS PLpro yeast 6%.
O=C(Nc1ccc(S(=O)(=O)N2CCOCC2)cc1)c1cc(-c2ccccc2O)n[nH]1 was read as Pf growth 48h 10µM*, Pf growth 96h inconclusive, Sm TGR inh 5% and SARS PLpro yeast -1%.
`Nc1ccc2nc(-c3ccc(-c4nc5ccc(N)cc5[nH]4)cc3)[nH]c2c1` gave Pf growth 48h 12µM*, Pf growth 96h 2.3µM*, Sm TGR inh -8% and SARS PLpro yeast -1%.
Screening O=S(=O)(NCCc1csc(-c2ccc(F)cc2)n1)c1ccc(Cl)cc1 returned Sm TGR inh 5%.
`CCOC(=O)C1CCCN(C(=O)c2cc3c(OC)c(OC)c(OC)cc3[nH]2)C1` (configuration not stated) gave Pf growth 48h -38%, Pf growth 96h 9%, Sm TGR inh 7% and SARS PLpro yeast -5%.
For Cc1ccc(S(=O)(=O)/N=C(/c2ccccc2)N2CCOCC2)c(C)c1 the results were Pf growth 48h -41%[1.15 µM], Pf growth 96h 5.9µM*, Sm TGR inh 13% and SARS PLpro yeast 0%.
For COc1ccc(/C=C2\SC(=O)NC2=S)cc1OC the results were Pf growth 48h -2%, Pf growth 96h -9%, Sm TGR inh 18µM* and SARS PLpro yeast -31%.
CCOC(=O)c1c(NC(=O)COC)sc2c1CCCC2 was read as Pf growth 48h -2%, Sm TGR inh 5% and SARS PLpro yeast -7%.
